# Measurements taken from PubChem BioAssay AID602455 (Southern Research Specialized Biocontainment Screening …, 2012).
# Results with a measured potency or affinity are listed apart. Active and inactive are the calls of the source. No rule for the calls is given here.
# Experiment: CPE inhibition in VEEV TC 83 infected cells, confirmatory screen (AID 602455)
# Conditions: series mostly up to 50 µM
row,Compound,outcome
1,O=C(Nc1nc2c(s1)CCCC2)c1cccs1,inactive
2,O=C(Cc1cccs1)Nc1nc2ccccc2s1,inactive
3,O=C(Cc1cccs1)Nc1nccs1,inactive
